CHO-K1 Ca ag – nonselective activator or artifact in parental CHO-K1 cells. Fluo-8 calcium fluorescence; scaled to maximal ATP response, vehicle zero. activation, % at 3 µM. 0.48% of 360,000 active. AID 602248; in the data active means activation above about 15%;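 further: untransfected CHO-K1 host cells lacking M1 receptor as counterscreen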
M1 antag – blocks human M1 muscarinic receptor; P11229; CHO-K1 hM1, Fluo-8 calcium fluorescence, ACh EC80 antagonist; AID 588852; inhibition, % at 3 µM; 1.3% of 360,000 active;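 active means percent inhibition above its own plate's cutoff, namely the mean of that plate's compound wells plus 3 SD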;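 further: peak over basal fluorescence ratio during 140 s after agonist addition; 0% = ACh EC80 plus DMSO and 100% = DMSO alone without agonist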
Target sequence (P11229 whole entry, looked up): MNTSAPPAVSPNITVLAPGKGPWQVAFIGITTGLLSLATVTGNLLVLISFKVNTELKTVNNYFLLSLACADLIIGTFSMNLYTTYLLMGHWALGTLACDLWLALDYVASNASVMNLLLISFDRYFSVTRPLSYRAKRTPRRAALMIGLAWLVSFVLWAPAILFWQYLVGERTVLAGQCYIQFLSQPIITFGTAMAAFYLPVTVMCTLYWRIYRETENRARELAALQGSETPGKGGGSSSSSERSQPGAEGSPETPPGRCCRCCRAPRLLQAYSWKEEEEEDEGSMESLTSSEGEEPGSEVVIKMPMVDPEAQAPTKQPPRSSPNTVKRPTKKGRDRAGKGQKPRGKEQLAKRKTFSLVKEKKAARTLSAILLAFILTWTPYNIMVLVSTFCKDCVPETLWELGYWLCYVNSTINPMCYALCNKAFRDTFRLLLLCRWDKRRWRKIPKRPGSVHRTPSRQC
CHO-K1 Ca antag – nonselective inhibitor or artifact in parental CHO-K1 cells. inhibition, % at 3 µM. AID 602250. 0.6% of 360,000 active. ATP-induced calcium, Fluo-8 fluorescence;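 active means inhibition above a per-plate cutoff, the plate's mean sample inhibition plus 3 SD, cut at about 24% in these data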;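 further: 0% = DMSO plus EC80 ATP and 100% = DMSO alone without ATP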
M1 PAM parental – counter-screen for M1 PAMs: effect in parental CHO-K1 cells; ATP EC20, Fluo-8 calcium fluorescence; 0% at ATP EC20, 100% at ATP max; activation, % at 3 µM; 0.02% of 360,000 active;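 active means activation above the run cutoff, the mean activation of all test compounds plus 3 SD, cut at about 40% in these data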;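 further: peak over basal fluorescence ratio in a 140 s read after ATP addition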
M1 ag – activates human CHRM1 receptor; P11229; CHO-K1 hM1, Fluo-8 calcium fluorescence, agonist mode; 0% DMSO, 100% acetylcholine EC100; activation, % at 3 µM; 0.33% of 360,000 active; AID 588814;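 active means activation above the run's mean compound activation plus 3 SD, cut at about 16% in these data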;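 further: peak over basal fluorescence ratio within a 140 s kinetic read after compound addition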
M1 PAM – positive allosteric modulators of human M1 muscarinic receptor. CHO-K1 hM1, Fluo-8 calcium fluorescence, ACh EC20; 0% = ACh EC20, 100% = maximal ACh. activation, % at 3 µM. 0.088% of 360,000 active; in the data active means activation above about 19%, passing the limit was not always enough
Starred values were filed as active, the others as inactive. Hits are enriched below; roughly 2.3% of the tested compounds scored in any of these assays.

SMILES | CHO-K1 Ca ag | M1 antag | CHO-K1 Ca antag | M1 PAM parental | M1 ag | M1 PAM
COc1ccc(N2CCN(C(=O)COC(=O)c3oc4ccc(OC)cc4c3C)CC2)cc1 | 15.8* | 14.0 | 5.0 | -9.5 | 0.3 | -11.7
O=C(CCl)Nc1ccccc1Sc1ccccc1 | -0.4 | 16.7 | 23.9* | -6.5 | -6.9 | -13.3
O=C(COC(=O)c1cc([N+](=O)[O-])ccc1N1CCOCC1)Nc1cccc(F)c1 | 2.0 | 3.4 | 7.4 | -18.4 | 4.7 | 13.8
CCN(C(=O)Cn1nnc(-c2ccccc2)n1)C1CCS(=O)(=O)C1 (configuration not stated) | -0.1 | -8.5 | 10.8 | -17.1 | -3.7 | 5.2
O=C(NCc1ccccn1)c1ccc(OC2CCN(Cc3ccccc3)CC2)cc1 | 0.6 | 14.8 | 8.2 | -21.7 | -5.9 | -9.6
C=C(C)Cn1cnc2cc(C)c(C)cc21 | -0.2 | -1.8 | -11.0 | 6.9 | -2.8 | 5.3
CCN(C(=O)c1c(C)noc1C)c1c(N)n(Cc2ccccc2)c(=O)[nH]c1=O | 1.0 | -9.3 | -14.9 | 14.6 | -1.9 | 8.0
Cc1cccc(NC(=S)NNc2cccc(Cl)c2)c1 | -0.1 | -14.6 | 3.0 | 5.9 | -1.2 | 13.0
CCOC(=O)C1CCCN(Cc2c(C(=O)N3CCOCC3)nc3ccccn23)C1 (configuration not stated) | 0.4 | 13.9 | -11.7 | -6.9 | 22.6* | -9.9
COC(=O)N1CCN(c2ccc(Cl)c(Cl)c2)CC1 | 8.3 | 10.2 | 7.0 | 7.2 | -1.5 | -5.2
C=CCn1cccc(C(=O)Nc2ccc(OC)c(OC)c2)c1=O | 15.5* | 0.0 | 4.8 | 1.4 | -3.1 | 0.5
O=C(CCl)Nc1cn(-c2ccccc2)nc1-c1ccc(F)cc1 | 0.6 | -0.3 | 3.6 | -1.1 | -6.0 | 0.4
COc1cccc(C2=CC(=O)C(C(C)(C)C)N2C(C)(C)C)c1 (configuration not stated) | -0.1 | -13.9 | -14.8 | 8.9 | -5.9 | 2.0
CCCCNC(=O)c1ccc2nc(CC)c(N(CC)CCN(C)C)n2c1 | -0.1 | -13.0 | 7.9 | 1.5 | -4.1 | 7.0
CC1(C)Cc2c(sc(NC(=O)Cc3ccccc3)c2C#N)CO1 | 0.7 | -14.3 | 1.3 | 2.8 | -3.5 | 8.9
CC1CCCN(CCCNC(=O)c2ccc3c(c2)N(Cc2cccc(Cl)c2)C(=O)c2ccccc2S3=O)C1 (configuration not stated) | 0.4 | 40.2* | 17.2 | -3.0 | -6.3 | -27.4
CCN(CC)c1ccc2nc3ccccc3[n+](CC)c2c1 | -0.2 | 68.8* | -11.8 | 15.6 | -9.6 | -30.0
C=CCn1c(C)c(C(C)=O)c(N2CCN(C(c3ccccc3)c3ccccc3)CC2)nc1=S | 3.5 | 35.3* | -9.4 | 11.0 | -2.9 | -15.2
CCc1nc2ccc(C(=O)NCCOc3ccc(OC)cc3)cn2c1N(CCC(C)C)CCN(C)C | 3.2 | 11.2 | -11.6 | 31.2 | 33.9* | -7.7
CCOC(=O)C1CCCN(CC(O)COc2ccc(OC)cc2C(C)(C)C)C1 (configuration not stated) | 0.5 | 32.4* | -9.9 | 18.0 | 60.0* | -29.7
C[C@@H](NC(=O)Cn1cnc2c(OCc3ccccc3)ncnc21)c1cccc2ccccc12 | 2.3 | -13.3 | -11.3 | 9.6 | 33.3* | 19.8
COc1ccc(-c2n[nH]c(C)c2-c2ccc(Cl)cc2)c(O)c1OC | 5.4 | 34.6* | 26.5* | 3.0 | 0.1 | -9.6
Cc1ccc(S(=O)(=O)N2CCCC2CNC(=O)C(=O)NC2CC2)cc1 (configuration not stated) | -0.2 | 0.6 | 11.9 | -3.9 | -1.1 | 6.1
CCCOc1ccc(C2=CSC3=NCCN23)cc1 | -0.2 | 17.4 | 9.0 | -13.1 | -9.2 | -14.6
O=C(/C=C/c1cccc(Cl)c1)N1CCC(Cc2ccccc2)CC1 | 1.2 | 17.2 | 25.3* | -11.7 | -1.8 | -9.9
SMILES | CHO-K1 Ca ag | M1 antag | CHO-K1 Ca antag | M1 PAM parental | M1 ag | M1 PAM
COc1cccc(OC)c1C(=O)Nc1ccc2c(c1)Cc1ccccc1-2 | 0.3 | 1.1 | -8.0 | 10.2 | -3.2 | 0.9
O=C1CC(c2cccs2)CC(O)=C1C=NCCN1CCNCC1 (configuration not stated) | 0.4 | 32.2* | -14.4 | 4.7 | 17.1* | -8.0
CC1CCCCC12NC(=O)N(CC(=O)OCC(=O)Nc1ccc(F)cc1[N+](=O)[O-])C2=O (configuration not stated) | 5.3 | 29.0* | 6.4 | -2.0 | 3.4 | -16.7
CC(C)c1ccc(Nc2nnns2)cc1 | -0.1 | 9.5 | 3.9 | -8.3 | -3.5 | 0.2
CCCCNC(=O)C1(C)CCC(=O)N1c1cc(C(C)(C)C)nn1C (configuration not stated) | 0.1 | 5.4 | 32.1* | -2.0 | -6.2 | -1.7
CCCCCCNc1c([N+](=O)[O-])c(=O)sc2ccccc12 | 7.5 | 42.1* | 1.3 | -6.9 | -1.6 | -19.0
Cc1ccc(C(=O)OCc2nc3ccccc3s2)o1 | 15.9* | -0.8 | 2.8 | 5.0 | -2.0 | 4.7
CNC(=O)Nc1cccc(C(F)(F)F)c1 | 1.3 | 1.1 | -6.5 | 15.0 | -1.2 | 5.6
CCOC(=O)CN(C(=O)CNC(=O)c1ccco1)C(C(=O)NC1CCCCC1)c1cccs1 (configuration not stated) | 2.5 | -0.6 | -13.5 | 16.2 | -0.9 | 2.4
CC(OC(=O)CNC(=O)c1ccc(Cl)cc1)C(=O)NC1CCCCC1C (configuration not stated) | 0.4 | -6.1 | 25.2* | -21.7 | 7.3 | 13.8
O=C(Cc1cccc(NC(=O)C2CCCN(C(=O)C3CCCC3)C2)c1)Nc1cccc(C(=O)N2CCOCC2)c1 (configuration not stated) | 1.7 | 14.6 | 6.5 | 4.7 | -1.7 | -6.5
O=C(OCCN1C(=O)c2cccc3c(N4CCOCC4)ccc(c23)C1=O)c1ccccc1Cl | 17.9* | 43.7* | 23.3 | -6.7 | 15.2 | -24.2
Cc1ccc(C)c2sc(N3CCN(C(=O)c4ccc([N+](=O)[O-])o4)CC3)nc12 | 0.0 | 0.2 | 21.4 | -35.0 | -3.0 | -0.4
COc1ccc(C2=NS(=O)(=O)N(C)C(C(=O)N3CCc4ccccc4C3)=C2)cc1OC | 7.6 | 25.3* | 11.0 | 13.6 | -0.6 | -18.7
N#Cc1ccc(-c2ccc(OCC(=O)Nc3cccnc3)cc2)cc1 | 17.7* | 18.4 | 11.6 | -19.7 | 3.1 | -11.8
COc1ccc(N(CC(=O)NC2CCCCC2)C(=O)CCC(=O)Nc2nc(C)cs2)cc1OC | -0.4 | 4.5 | -4.8 | -3.0 | -4.6 | -2.4
COc1cc(OC)c(NC(=O)CCNC(=O)Cn2cnc3ccccc3c2=O)cc1Cl | 0.0 | -36.2 | 16.0 | -1.4 | 3.1 | 25.6*
CCOC(=O)N1CCN(C(=O)CSCC(=O)Nc2nc(-c3ccc(-c4ccccc4)cc3)cs2)CC1 | 8.2 | 48.2* | 6.8 | 7.6 | 4.3 | -18.6
O=C(c1ccncc1)N1N=C(C2CCCCC2)CC1(O)C(F)(F)F (configuration not stated) | -0.1 | 36.9* | 0.2 | -2.3 | -12.8 | -31.0

Screens from PubChem.
